# Source: PubChem BioAssay (NCATS)
# Inconclusive results are not listed. Active and inactive are the calls of the source. Unless noted, calls follow the shape of the dose curve; as a rule, active = well fitted curve in the direction sought with a large enough effect; inconclusive = small, poorly fitted or top-dose-only effect, or another doubt; inactive = no such curve, though single readings can be large; an effect the other way counts as inactive or inconclusive.
# Experiments:
# [1] = Confirmation and Secondary Assay for Modulators of Hemoglobin Beta Chain Splicing at IVS2 654 locus (AID 910);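 also: HeLa cells stably carrying EGFP split by mutant beta-globin IVS2-654 intron; per-well total GFP intensity by laser scanning cytometry after 2-day treatment; % of control where 0% means no effect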
# Procedure, shortened: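 Readout: per-well total peak green fluorescence (488 nm ex, 500–520 nm em) from objects 5–250 µm, reflecting correct splicing of an EGFP-654 reporter. Compounds were applied for 2 days at 37 °C to overnight-plated HeLa EGFP-654 cells; controls were DMSO and 500 nM IVS2-654 PNA.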
# [2] = Confirmation and Secondary Assay for Modulators of Hemoglobin Beta Chain Splicing at IVS2 705 locus (AID 930);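 also: HeLa cells stably expressing the EGFP-705 splicing reporter; GFP fluorescence per well restored by corrected splicing of the IVS2-705 intron in EGFP; % of control where 0% means no effect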
# Procedure, shortened: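 Splice-correction reporter: EGFP cDNA split by beta-globin intron 2 bearing the 705 mutation, stably in HeLa. Compound incubation 2 days, 37C; fluorescent objects 5-250 µm summed per well.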
# [3] = qHTS Assay for Lipid Storage Modulators (AID 1519; calls by dose curve; as to activity change, negative = inhibition: % is scaled to controls: 0 for no effect and ±100 for the full control effect); details: Drosophila S3 cells, BODIPY lipid droplet/cell ratio, laser cytometry, cells loaded with oleic acid; for activity change, negative = inhibition: at 57.5 µM (top of the series)
# Procedure, shortened: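 Cells seeded at 5,000 per well were treated with compounds over a concentration series and loaded with oleic acid (400 uM, as added). Lipid droplet fluorescence (488 nm excitation, 500-530 nm channel) was read by laser-scanning cytometry and normalized to 20 uM Triacsin C.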
# [4] = biological target: Ubiquitin carboxyl-terminal hydrolase 1 (Homo sapiens) (UniProt O94782); assay: Inhibitors of USP1/UAF1: Pilot qHTS (AID 504865);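 also: rhodamine fluorescence freed from ubiquitin-rhodamine substrate followed over time; top concentration of the series differs between compounds; % is scaled to controls: 0 for no effect and ±100 for the full control effect; nearly all actives have a fitted effect of over 35% in size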
# Chain of Ubiquitin carboxyl-terminal hydrolase 1 (Homo sapiens) (O94782 whole entry, looked up): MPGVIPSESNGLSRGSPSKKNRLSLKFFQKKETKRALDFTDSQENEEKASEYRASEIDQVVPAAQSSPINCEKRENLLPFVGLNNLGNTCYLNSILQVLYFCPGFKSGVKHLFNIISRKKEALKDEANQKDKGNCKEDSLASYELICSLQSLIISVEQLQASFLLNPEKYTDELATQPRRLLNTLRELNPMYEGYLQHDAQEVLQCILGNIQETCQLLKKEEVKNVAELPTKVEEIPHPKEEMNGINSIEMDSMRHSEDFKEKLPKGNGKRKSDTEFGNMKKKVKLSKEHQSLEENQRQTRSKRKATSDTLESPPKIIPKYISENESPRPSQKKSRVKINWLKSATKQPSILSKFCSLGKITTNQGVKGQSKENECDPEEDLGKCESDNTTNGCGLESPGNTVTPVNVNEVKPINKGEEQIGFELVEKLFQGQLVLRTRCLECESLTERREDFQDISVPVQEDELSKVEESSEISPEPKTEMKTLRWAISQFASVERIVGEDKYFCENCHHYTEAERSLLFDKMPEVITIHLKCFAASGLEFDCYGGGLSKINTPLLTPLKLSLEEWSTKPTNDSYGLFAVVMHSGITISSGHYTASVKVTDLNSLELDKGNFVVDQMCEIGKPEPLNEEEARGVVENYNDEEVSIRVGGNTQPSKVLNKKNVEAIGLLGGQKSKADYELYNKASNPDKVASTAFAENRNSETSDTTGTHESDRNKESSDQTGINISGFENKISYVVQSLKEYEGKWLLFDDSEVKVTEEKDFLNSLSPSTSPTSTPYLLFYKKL
# Procedure, shortened: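 USP1/UAF1 complex (1nM) preincubated with compound 15 min at room temperature, then Ub-Rho substrate (150nM final) added. Fluorescence read kinetically at 480/540 nm, 6 reads every 60 seconds. Buffer: 50mM HEPES pH 7.8, 0.5mM EDTA, 0.1 mg/ml BSA, 1mM TCEP, 0.01% Tween-20.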
# [5] = biological target: Cytochrome P450 3A4 (Homo sapiens) (UniProt P08684); assay: qHTS Assay for Inhibitors and Substrates of Cytochrome P450 3A4 (AID 884); also: potency is read from the fitted curve at half-maximal effect; nearly all actives have a fitted effect of over 50% in size
# Chain of Cytochrome P450 3A4 (Homo sapiens) (P08684 whole entry, looked up): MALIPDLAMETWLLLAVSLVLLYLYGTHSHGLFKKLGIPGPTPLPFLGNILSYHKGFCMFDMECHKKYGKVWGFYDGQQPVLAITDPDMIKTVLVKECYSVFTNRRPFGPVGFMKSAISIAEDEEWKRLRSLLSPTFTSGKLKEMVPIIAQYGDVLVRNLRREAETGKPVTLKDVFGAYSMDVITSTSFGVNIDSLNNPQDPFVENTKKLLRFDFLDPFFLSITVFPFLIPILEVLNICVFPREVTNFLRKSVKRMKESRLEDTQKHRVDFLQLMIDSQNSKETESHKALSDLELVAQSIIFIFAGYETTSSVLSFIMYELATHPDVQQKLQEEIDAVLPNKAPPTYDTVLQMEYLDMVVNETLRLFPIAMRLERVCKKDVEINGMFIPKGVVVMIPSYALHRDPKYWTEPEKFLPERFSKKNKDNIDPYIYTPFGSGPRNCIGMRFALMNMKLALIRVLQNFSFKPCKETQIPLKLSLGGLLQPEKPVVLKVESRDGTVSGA
# Procedure, shortened: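 Luminescent readout of luciferin produced by CYP3A4 (20 nM) dealkylation of Luciferin-PPXE, 25 uM (its KM). NADPH-driven reaction ran 60 min at RT after 10 min compound preincubation; data scaled to 57 uM ketoconazole as 100% inhibition.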
# [6] = biological target: Cytochrome P450 3A4 (Homo sapiens) (UniProt P08684); assay: qHTS Assay for Activators of Cytochrome P450 3A4 (AID 885); also: nearly all actives have a fitted effect of over 65% in size
# Procedure, shortened: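 Human CYP3A4 dealkylates Luciferin-PPXE to luciferin, which luciferase detection converts to light. Substrate was at its KM (25uM), buffer 200mM KPO4, reaction 60 min at RT.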
# [7] = biological target: DNA dC->dU-editing enzyme APOBEC-3G (Homo sapiens) (UniProt Q9HC16); assay: qHTS for inhibitors of Vif-A3G interactions: Validation (AID 588379); also: 0% is about no effect
# Chain of DNA dC->dU-editing enzyme APOBEC-3G (Homo sapiens) (Q9HC16 whole entry, looked up): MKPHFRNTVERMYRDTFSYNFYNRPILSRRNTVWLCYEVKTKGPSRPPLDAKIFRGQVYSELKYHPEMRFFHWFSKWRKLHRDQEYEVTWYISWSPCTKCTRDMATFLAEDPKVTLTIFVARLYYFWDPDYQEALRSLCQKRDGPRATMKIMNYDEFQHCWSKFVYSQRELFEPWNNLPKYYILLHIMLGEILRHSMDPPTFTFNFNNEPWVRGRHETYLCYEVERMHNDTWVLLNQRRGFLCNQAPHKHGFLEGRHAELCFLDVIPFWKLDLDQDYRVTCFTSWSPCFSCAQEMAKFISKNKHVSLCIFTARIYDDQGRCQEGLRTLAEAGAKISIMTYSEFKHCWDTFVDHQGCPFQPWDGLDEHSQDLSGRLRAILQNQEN
# Procedure, shortened: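 Yellow fluorescence (Ex 488, Em 500-530) of Vif-coexpressing HeLa A3G-eYFP cells, scanned by Acumen cytometer, reports blocked A3G degradation. Cells plated at 700/well overnight at 37 deg C before compound addition, then a further overnight compound incubation at 37 deg C.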
# [8] = measured here: cell count channel max response
# [9] = measured here: lipid channel max response
Compound,Potency [1],Potency [2],"activity change, negative = inhibition [3]","max response [3, 8] [%]","max response [3, 9] [%]",Potency [4],Potency [5],Potency [6],outcome [7]
CCOC(=O)C(CCc1ccccc1)NC(C)C(=O)N1C(C(=O)O)CC2CCCC21 (stereo unspecified),inactive,inactive,8.81% (inactive),13.5,25.8,inactive,,,
CC(=O)OC1C[C@]2(C)[C@@H](CC(O)C3[C@]4(C)CCC(O)C(C)[C@@H]4CC[C@]32C)/C1=C(/CCC=C(C)C)C(=O)O (stereo partly specified),inactive,inactive,5.26% (inactive),12.3,24.1,inactive,,,
Fc1ccc([C@H]2CCNCC2COc2ccc3c(c2)OCO3)cc1 (stereo partly specified),inactive,inactive,12.8% (inactive),-0.955,14.7,inactive,,,
CCC1OC(=O)C(C)[C@@H](O[C@H]2C[C@@](C)(OC)C(O)C(C)O2)C(C)[C@@H](O[C@@H]2OC(C)CC(N(C)C)C2O)[C@@](C)(O)CC(C)CN(C)C(C)C(O)[C@]1(C)O (stereo partly specified),inactive,inactive,0.114% (inactive),12.3,14.1,inactive,,,
C[C@@]12CCC3c4ccc(O)cc4CCC3C1CCC2O (stereo partly specified),inactive,inactive,-2.04% (inactive),-0.621,-0.569,inactive,,,
CC(C)(C)NC[C@@H](O)COc1nsnc1N1CCOCC1,inactive,inactive,13.4% (inactive),16.2,36.5,inactive,,,
CC1(C)OC2CC3C4CCC5=CC(=O)C=C[C@@]5(C)[C@]4(F)C(O)C[C@@]3(C)[C@]2(C(=O)CO)O1 (stereo partly specified),inactive,inactive,-5.31% (inactive),-0.616,-3.49,inactive,,,
COc1cc(C(=O)OC2CC[C@]3(C)C4CCC5[C@]6(O)CC(O)[C@]7(O)C(CN8CC(C)CCC8[C@]7(C)O)[C@]6(O)C[C@@]53O[C@]24O)cc(OC)c1OC (stereo partly specified),inactive,inactive,4.04% (inactive),17.4,24.2,inactive,,,
CCC(=O)OCC(=O)C1(OC(=O)CC)C(C)CC2C3C(Cl)CC4=CC(=O)C=C[C@@]4(C)C3C(O)C[C@@]21C (stereo partly specified),inactive,inactive,4.4% (inactive),1.88,8.57,inactive,,,
C[C@]12CCC(=O)C=C1CCC1C2C(O)C[C@]2(C)C1CC[C@]2(O)C(=O)CO (stereo partly specified),inactive,inactive,12.8% (inactive),7.87,21.1,inactive,,,
COc1ccccc1-c1coc2cc(O)ccc2c1=O,inactive,inactive,5.08% (inactive),-6.55,10.3,,25.1 µM (active),inactive,
C=C1CC[C@@H]2O[C@@]2(C)CC[C@H]2[C@H]1CC2(C)C,,,1.31% (inactive),22.2,21.2,,,,inactive
